Source: PubChem BioAssay
E coli Lon inh: inhibits E. coli Lon protease; P0A9M0; purified E. coli Lon protease, fluorescence polarization; hit rate 0.42% among 360,000; inhibition, % at 7.94 µM; in the data active means inhibition above about 13%, passing the limit was not always enough;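 further: 0% = enzyme with probe and DMSO and 100% = no enzyme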
BCLXL inh: inhibitors of human Bcl-xL; inhibition, % at 10.9 µM; hit rate 0.7% among 320,000; GST-Bcl-xL / FITC-Bim BH3 peptide fluorescence polarization; AID 2129; Q07817;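 active means inhibition above the mean of all tested compounds plus 3 SD, cutoff set per campaign, cut at about 30% in these data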;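 further: 0% = DMSO wells and 100% = unlabeled Bim-BH3 peptide competitor; inhibitors lower millipolarization by displacing the labeled peptide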
EBV gp42 inh: EBV gp42 inhibition. Q1HVG2. hit rate 0.42% among 220,000. inhibition, % (tested at 21.74 µM). Fluorescence polarization binding assay, mP read-out; in the data active means inhibition above about 50%
MEX-5 binding: C. elegans MEX-5 TCR-2 RNA binding activity; MEX-5/FITC-TCR2 RNA binding, fluorescence polarization; active compounds read low; Q9XUB2; activity score (negative = inhibition of binding), % at 10 µM; hit rate 0.38% among 300,000;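 active means inhibition past about -25% in most replicates, and total fluorescence under double the plate's negative control median, limit read from the data; inconclusive means replicates evenly split on the limit, or fluorescence at least double controls; inactive means too little inhibition in most replicates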;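 further: 0% = DMSO and -100% = 5 µM competing unlabeled TCR2 RNA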
GLD-1 RNA inh: GLD-1-TGE RNA interaction inhibition (C. elegans); Q17339; purified GLD-1 + fluorescein TGE RNA, fluorescence polarization; inhibition, % at 5.96 µM; hit rate 0.44% among 320,000; AID 2280;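 active means percent inhibition above a per-plate cutoff, the plate mean of test compounds plus 3 SD, cut at about 30% in these data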;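 further: 0% = DMSO wells with GLD-1 and probe and 100% = wells lacking GLD-1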
Target sequence (Q17339 whole entry, looked up): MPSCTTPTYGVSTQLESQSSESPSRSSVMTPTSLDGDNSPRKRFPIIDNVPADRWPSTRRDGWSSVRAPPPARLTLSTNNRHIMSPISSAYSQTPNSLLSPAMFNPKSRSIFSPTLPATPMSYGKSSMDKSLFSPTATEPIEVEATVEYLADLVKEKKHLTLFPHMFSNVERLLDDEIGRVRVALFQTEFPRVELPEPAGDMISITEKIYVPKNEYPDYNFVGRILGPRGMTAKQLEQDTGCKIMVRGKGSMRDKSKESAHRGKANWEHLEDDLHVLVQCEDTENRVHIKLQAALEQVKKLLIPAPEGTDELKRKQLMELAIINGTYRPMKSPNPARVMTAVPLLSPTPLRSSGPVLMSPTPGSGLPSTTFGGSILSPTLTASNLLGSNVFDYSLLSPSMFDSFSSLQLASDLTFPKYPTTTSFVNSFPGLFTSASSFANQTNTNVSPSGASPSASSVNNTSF
eLon confirm: confirmation of E. coli Lon protease inhibitors; hit rate 31% among 1,400; inhibition, % at 7.94 µM; shares compounds with E coli Lon inh; purified E. coli Lon, fluorescence polarization; in the data active means inhibition above about 16%;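 further: 0% = enzyme with probe and DMSO and 100% = no enzyme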
An asterisk follows results filed as active; ? = inconclusive; . = no result given. An excerpt weighted towards active compounds, which were near 1.3% of everything screened.

SMILES	E coli Lon inh	BCLXL inh	EBV gp42 inh	MEX-5 binding	GLD-1 RNA inh	eLon confirm
O=C(C1=C[C@@H]2[C@H]3C(=O)N(c4ccc(Cl)cc4)C(=O)[C@H]3[C@@H](C(=O)c3ccc(Cl)cc3)N2C=C1)c1ccccc1	-8.3	3.9	-18.2	0.8	7.1	.
c1cncc(Nc2c3ccccc3nc3ccccc23)c1	25.1*	7.9	.	3.4	10.6	-5.3
COc1ccc(-c2onc3ccc(Br)cc23)cc1	39.0*	112.6*	127.4*	-13.0	97.1*	86.3*
Cn1cc(Br)c(NC(=O)/C=C/C(=O)O)n1	0.8	2.2	-24.2	2.5	1.5	.
CC(C)c1ccc(/C=C/C(=O)N2CCCCCC2)cc1	0.0	1.6	1.9	-3.8	-11.0	.
COc1cccc(C(=O)CN2C(=O)C(C)(C)Oc3ccc(C(=O)N4CCOCC4)cc32)c1	128.2*	0.5	.	1.7	1.6	-5.3
O=C(C1CCN(S(=O)(=O)c2c(Cl)cccc2Cl)CC1)N1CCCCCCC1	18.2*	-10.0	.	0.1	7.7	-3.5
CCCC1C2CN(C(C)C)CC=C2C(C#N)=C(N)C1(C#N)C#N (stereo unspecified)	59.2*	161.3*	69.2*	-74.9*	131.7*	18.4*
Cn1c(=O)c2[nH]c(-c3ccccc3Cl)c(O)c2n(C)c1=O	138.8*	114.7*	65.1*	-13.1	151.8*	13.3
CCN(CC(=O)Nc1c(F)cccc1F)C(=O)c1ccc(OCc2c(C)noc2C)cc1	-9.9	-2.0	.	.	3.1	.
Oc1c(N=Nc2nn[nH]n2)ccc2ccccc12	48.1*	.	.	.	.	25.2*
Cc1nn(-c2ccc(F)cc2F)c2c1-c1nc(N3CCCC3)ncc1CC2	16.2*	-4.5	-15.0	-1.3	6.6	6.3
CSCCC(C(=O)Nc1c(C)cccc1C)N1CCN(c2ccc(C(F)(F)F)cn2)CC1 (stereo unspecified)	-2.0	.	.	.	.	.
COc1ccc2c3c(cccc13)N(C)N=C2C	36.7*	97.3*	21.1	-9.4	42.1*	21.0*
COc1ccc2nc(-c3ccco3)c(-c3ccco3)nc2c1	19.3*	49.1*	36.7	-10.1	22.6	-7.5
O=C(CN1C(=O)NC2(CCCCC2)C1=O)Nc1ccc2[nH]c(=O)[nH]c2c1	40.1*	9.3	.	.	0.3	-7.8
O=C1C=CC(=O)c2c(O)c(N3CCN(CCOCCO)CC3)c(Br)c(O)c21	125.7*	.	.	.	.	113.7*
COC(=O)c1cc(NS(=O)(=O)c2cccs2)cc(NS(=O)(=O)c2cccs2)c1	125.3*	.	.	.	.	15.7
CSc1ccc(C2C(C(=O)c3ccco3)=C(O)C(=O)N2c2nnc(SC)s2)cc1 (stereo unspecified)	40.8*	111.1*	.	-59.3*	92.7*	48.8*
Fc1ccc(CNCCC(Cc2ccccc2)c2ccco2)cc1 (stereo unspecified)	-3.9	10.5	-9.5	2.1	2.6	.
Cc1onc(-c2c(F)cccc2Cl)c1C(=O)NCc1ccccc1	-0.6	4.3	.	-3.2	9.9	.
CCOC(=O)Nc1ccc(C(=O)/C=C/c2ccccc2)cc1	0.0	4.9	-10.6	-3.4	10.0	.
CSCCC(NC(=O)c1ccc(Cl)cc1)C(=O)OCC(=O)Nc1ccc(C#N)cc1 (stereo unspecified)	35.4*	0.7	8.1	.	7.2	0.7
COc1ccc(Cl)cc1NS(=O)(=O)c1c(C)[nH]c(=O)[nH]c1=O	0.5	.	.	1.0	.	.
CC(NCCC(Cc1ccccc1)c1ccco1)c1ccccc1 (stereo unspecified)	17.6*	7.9	-13.0	0.1	5.1	11.6
SMILES	E coli Lon inh	BCLXL inh	EBV gp42 inh	MEX-5 binding	GLD-1 RNA inh	eLon confirm
CC1(C)CC(=O)C2=C(C1)OC1=C(C(=O)CC(C)(C)C1)C2c1ccc(O)cc1O	65.1*	174.5*	116.8*	?	128.3*	95.8*
Cc1cccc(-n2c3nc(=O)[nH]c(=O)c-3cc3cc([N+](=O)[O-])ccc32)c1	2.9	7.8	-8.0	0.6	3.3	.
Cc1cncn1CCc1nc2c3ccccc3nc(SCC(=O)Nc3cccc(Cl)c3)n2n1	-10.3	0.6	-1.0	1.6	-4.3	.
COc1ccc(Nc2cccc3ccccc23)cc1	83.7*	16.6	.	-0.5	16.9	2.2
CN1CCN(C(c2ccc(F)cc2)c2ccc3cccnc3c2O)CC1 (stereo unspecified)	25.5*	.	.	.	.	-2.8
Cc1ccccc1NC(=O)C1CCCN(c2ncnc3onc(-c4ccc(F)cc4)c23)C1 (stereo unspecified)	16.1*	3.9	.	1.1	-0.4	-15.1
CCC1(c2ccccc2)NC(=O)N(CC(=O)Nc2cc(Cl)ccc2N2CCOCC2)C1=O (stereo unspecified)	17.2*	-14.5	.	1.3	0.2	-14.3
O=C(c1ccco1)N1CCN(S(=O)(=O)c2cccc(Cl)c2)CC1	-6.8	4.5	.	-2.9	0.9	.
CCCCOC(=O)Nc1cc(C)c(Cl)cc1OC	33.6*	2.2	-9.2	3.4	0.0	-0.3
COc1ccccc1N1CCN(S(=O)(=O)CCNC(=O)C2CC(=O)N(c3ccccc3)C2)CC1 (stereo unspecified)	3.2	4.6	.	0.4	-5.2	.
COc1ccc(N=NC2=C(O)CC(C)(C)CC2=O)c(OC)c1	22.3*	-21.3	-101.7	13.5	-42.4	-90.0
COc1ccc(C2C=C(c3ccccc3)Nc3nc(CCCO)nn32)cc1 (stereo unspecified)	.	29.8	17.7	.	14.7	.
Cc1cc(C)n(Cc2ccc(C(=O)O)cc2)n1	-4.8	3.6	-22.7	-0.1	3.9	.
O=C(/C=C/c1ccc(O)c(O)c1)O[C@@H]1C[C@](O)(C(=O)O)C[C@@H](O)[C@H]1O	-7.5	2.3	.	-9.8	4.3	.
Fc1ccc2nc(Nc3ccccc3)sc2c1	15.2*	6.0	3.9	.	-1.9	5.6
COCC1CCCN(C(=O)c2ccc3nc(Cc4cccc(Cl)c4)oc3c2)C1 (stereo unspecified)	-11.0	-3.7	.	0.8	0.6	.
CC/C(=N/Nc1ccc(Cl)cc1)c1cnnc(SC)n1	8.8	10.2	1.5	.	6.4	.
O=C(NC(=S)N1CCN(C/C=C/c2ccccc2)CC1)c1ccc(Cl)nc1	-12.6	9.1	-6.5	0.2	4.4	.
CC(=O)c1ccc2c(c1)C1C=CCC1C(C(=O)O)N2 (stereo unspecified)	38.3*	.	-5.1	.	.	21.9*
CCc1nnc(NC(=O)C2c3ccccc3Oc3ccccc32)s1	19.0*	-0.3	-0.5	2.5	4.7	-31.9
O=C(CSCc1cc(=O)n2ccsc2n1)Nc1ccc(F)cc1	65.8*	1.6	.	-0.7	1.0	3.3
COc1ccc(/C=C/C(=O)N2CCN(c3ccccn3)CC2)c(OC)c1OC	62.5*	-0.6	.	1.5	3.2	-5.4
